From the OligoGym collection

Biological target: JOSD1
Experiment: pooled miR-30 sensor sort-seq; sequence = guide strand
Conditions: shRNA
Note: reference of the scale not given here.

For TAGAAACTTCCTGAGCTCGCTC, which sensor-assay potency score (higher = more potent) is on record?
The sensor-assay potency score (higher = more potent) was 0.337.

For TTTCCCAGCATGCTCTTCTTGT, which sensor-assay potency score (higher = more potent) is on record?
The sensor-assay potency score (higher = more potent) was -0.498.

For TTTTAGAAACTTCCTGAGCTCG, which sensor-assay potency score (higher = more potent) is on record?
Its sensor-assay potency score (higher = more potent) is -0.609.

TGATGTTTTAGAAACTTCCTGA was tested. Which sensor-assay potency score (higher = more potent) did it give?
Its sensor-assay potency score (higher = more potent) is 0.299.

For TACCTCTTCTGGTACCACCAGC, which sensor-assay potency score (higher = more potent) is on record?
The sensor-assay potency score (higher = more potent) was -0.788.

Which sensor-assay potency score (higher = more potent) does the source give for TTTAGAAACTTCCTGAGCTCGC here?
Its sensor-assay potency score (higher = more potent) is 0.218.

Which sensor-assay potency score (higher = more potent) does the source give for TCGAACACAGATCCAGTGCTGC here?
The sensor-assay potency score (higher = more potent) was -0.708.

Biological target: KAAG1
Experiment: as above
Conditions: shRNA

With TCAGTTTCTCGTTCGTTTCAGG as the sequence, how does the sensor-assay potency score (higher = more potent) read?
The sensor-assay potency score (higher = more potent) was -0.203.

How did the sensor-assay potency score (higher = more potent) turn out when TTTCAGGAGGCGATCCCGCGCC was run?
The sensor-assay potency score (higher = more potent) was -0.845.

For TTTCTCGTTCGTTTCAGGAGGC, which sensor-assay potency score (higher = more potent) is on record?
Its sensor-assay potency score (higher = more potent) is 0.381.

How did the sensor-assay potency score (higher = more potent) turn out when TCGTTTCAGGAGGCGATCCCGC was run?
Its sensor-assay potency score (higher = more potent) is -1.24.

With TTCGTCAGTTTCTCGTTCGTTT as the sequence, how does the sensor-assay potency score (higher = more potent) read?
The sensor-assay potency score (higher = more potent) was -0.143.

How did the sensor-assay potency score (higher = more potent) turn out when TGGATTCGTCAGTTTCTCGTTC was run?
Its sensor-assay potency score (higher = more potent) is -0.583.

TCAGCCCGTCGTGAAGAGCGTG was tested. Which sensor-assay potency score (higher = more potent) did it give?
The sensor-assay potency score (higher = more potent) was -1.18.

How did the sensor-assay potency score (higher = more potent) turn out when TTCTCGTTCGTTTCAGGAGGCG was run?
Its sensor-assay potency score (higher = more potent) is -0.584.

For ATTCGTCAGTTTCTCGTTCGTT, which sensor-assay potency score (higher = more potent) is on record?
The sensor-assay potency score (higher = more potent) was -0.19.

Which sensor-assay potency score (higher = more potent) does the source give for AAGAGCGTGCTTGTGTACCGCA here?
Its sensor-assay potency score (higher = more potent) is -0.0933.

TCTCGTTCGTTTCAGGAGGCGA was tested. Which sensor-assay potency score (higher = more potent) did it give?
Its sensor-assay potency score (higher = more potent) is -0.839.

TGCTTGTGTACCGCAACGGGGA was tested. Which sensor-assay potency score (higher = more potent) did it give?
Its sensor-assay potency score (higher = more potent) is -1.14.

Biological target: KBTBD10
Experiment: as above
Conditions: shRNA

For TTGTCTAGCACTACCTCCTTTT, which sensor-assay potency score (higher = more potent) is on record?
Its sensor-assay potency score (higher = more potent) is -0.574.

For TTGCTAGGCAACTAGCTCCTGA, which sensor-assay potency score (higher = more potent) is on record?
Its sensor-assay potency score (higher = more potent) is -0.209.

TTGTACATTTTTTGTCATCTGT was tested. Which sensor-assay potency score (higher = more potent) did it give?
Its sensor-assay potency score (higher = more potent) is -0.405.

Which sensor-assay potency score (higher = more potent) does the source give for TAAGGTAGCATTCATTTTCCGT here?
Its sensor-assay potency score (higher = more potent) is -0.0345.

For ATTGTCTAGCACTACCTCCTTT, which sensor-assay potency score (higher = more potent) is on record?
The sensor-assay potency score (higher = more potent) was -0.463.

With TATGTCATTGACTTCAGTGGGT as the sequence, how does the sensor-assay potency score (higher = more potent) read?
The sensor-assay potency score (higher = more potent) was 0.618.

With TTGCATACAGAGATCCAGCCAG as the sequence, how does the sensor-assay potency score (higher = more potent) read?
The sensor-assay potency score (higher = more potent) was -0.134.

For TTTTGCTGGGTAACAATGCTGG, which sensor-assay potency score (higher = more potent) is on record?
The sensor-assay potency score (higher = more potent) was -0.684.

TTTATCATCCACCTCTCCCAGA was tested. Which sensor-assay potency score (higher = more potent) did it give?
Its sensor-assay potency score (higher = more potent) is -0.692.

With TAGCTCCTGAAGCATAACGTAT as the sequence, how does the sensor-assay potency score (higher = more potent) read?
The sensor-assay potency score (higher = more potent) was -1.66.

How did the sensor-assay potency score (higher = more potent) turn out when TGAAGCATAACGTATTTCCTTC was run?
The sensor-assay potency score (higher = more potent) was -0.295.

TTTGCCTGCAACTACATAGATT was tested. Which sensor-assay potency score (higher = more potent) did it give?
The sensor-assay potency score (higher = more potent) was -1.51.

Biological target: KBTBD12
Experiment: as above
Conditions: shRNA

TTCATCAGGAAGATCCATCTGA was tested. Which sensor-assay potency score (higher = more potent) did it give?
The sensor-assay potency score (higher = more potent) was 0.942.

Which sensor-assay potency score (higher = more potent) does the source give for TGGTCATCTAGCTACAACCTAC here?
Its sensor-assay potency score (higher = more potent) is -1.11.

Which sensor-assay potency score (higher = more potent) does the source give for TATATTTTTGACACACACTGAA here?
Its sensor-assay potency score (higher = more potent) is 0.336.

TAAATCTTCAGCTCCAATCTGC was tested. Which sensor-assay potency score (higher = more potent) did it give?
The sensor-assay potency score (higher = more potent) was 0.302.

With TATGTCTTGATCTGATTCCTGA as the sequence, how does the sensor-assay potency score (higher = more potent) read?
The sensor-assay potency score (higher = more potent) was 0.119.

For TTGTCTTGACCTACACAGCCAA, which sensor-assay potency score (higher = more potent) is on record?
The sensor-assay potency score (higher = more potent) was -0.566.

How did the sensor-assay potency score (higher = more potent) turn out when TTATTCAGTAAATTCAAGCTAT was run?
Its sensor-assay potency score (higher = more potent) is -0.287.

Which sensor-assay potency score (higher = more potent) does the source give for TTGTAGTGTCTTATTTACCCTA here?
Its sensor-assay potency score (higher = more potent) is -0.555.

For TTCTTCATCAGGAAGATCCATC, which sensor-assay potency score (higher = more potent) is on record?
Its sensor-assay potency score (higher = more potent) is -0.961.
